Results on 39 sequences are retold here after the OligoGym collection.
Further: reference of the scale not given here.

One assay addresses PALM2-AKAP2. Nature of the assay: pooled miR-30 sensor sort-seq; sequence = guide strand. The conditions noted are these: shRNA.
In turn, TTAGTCAGTGGCTTGTCTGAGT had a sensor-assay potency score (higher = more potent) of 0.113.
The same measure, in the same setting: the result for TTTTAGATTTGTGTGTCTCATA reads -0.987.
The same measure, in the same setting: the result for TCTGGCAACATCATTATCCAGG reads -0.478.
On the same count and under the same terms, in the case of TTGATTTGCTTGTAACATGTTT it was -0.674.

The target of the next assay is PAQR4. The assay is described as above. The conditions noted are these: shRNA.
On to TAGAGCACGGAGCCTGCAGGGG, for which the sensor-assay potency score (higher = more potent) was -1.54.
Still for that read-out and setting: the result for TTATTGAACTGCAGGTGCGGCG reads -1.14; that for TTTATTGATGTCATCCAGGGTC, 0.153.
As to TCGTTGTGCAGGTAGAAGAGGC, the sensor-assay potency score (higher = more potent) was -0.773.
Still for that read-out and setting: the result for TATTGAACTGCAGGTGCGGCGG reads -0.944; that for TTGGTGGCACATAAAGAGGTGA, -0.895.
For the sequence AAAGAGGTGATAGAGCACGGAG, the sensor-assay potency score (higher = more potent) was -0.892.
The same measure, in the same setting: in the case of TAGCAGGGCAGGGAGCCTGGAG it was -1.85; in that of GAACTTATTGAACTGCAGGTGC, -1.19.
Consider TTCGTTGTGCAGGTAGAAGAGG, for which the sensor-assay potency score (higher = more potent) was -0.851.
Still for that read-out and setting: in the case of TTGAACTGCAGGTGCGGCGGCG it was -1.22; in that of TAGAAGAGGCTGCGCAGGCAGC, -1.34.

The target in another assay is PAQR6. Described as above. The conditions noted are these: shRNA.
In the case of TTGTCGAACAGGAATGGATAGG, the sensor-assay potency score (higher = more potent) is -0.865.
Same read-out and setting: the result for TCGTTGGTCATCTGGAAGGAGC reads -1.68.
TAATGAGTAGGTTCCCAGCTGC: the sensor-assay potency score (higher = more potent) was -0.176.
The same measure, in the same setting: in the case of TAGGTTCCCAGCTGCAGCCAAG it was -1.67; in that of TAGGCGAAGGCTCCTGTGCGGA, -1.44; in that of TGTGAAAGCAGCAATAATGAGT, -0.688.
The same measure, in the same setting: in the case of TGTAATCAAAGCGTCCTGGTGC it was 0.2.
Still for that read-out and setting: in the case of AAAGAGTGGGAGGTTGTCGAAC it was -1.08; in that of TCTATAGGCAAATAGCTGCTGG, -0.274; in that of TTGGTCATCTGGAAGGAGCTGA, 0.592.
Turning to TGAGGACACAGTCCAAAGCCGA, the sensor-assay potency score (higher = more potent) is -1.67.

The next assay deals with PARN. Described as above. The following applies: shRNA.
The sequence ATACATAGGACAGAGCTCCTGC showed a sensor-assay potency score (higher = more potent) of 0.763.
On the same count and under the same terms, the result for TTTATTAAAATCAAATCCCTGG reads 0.307; that for TAAACTTCTTTTGATCCTCAGG, -0.665; that for TTTCTCTTTCCTACTGTGCTGG, 0.101.
The same measure, in the same setting: the result for TTCATGACAGCCTACAACCGTG reads -0.783; that for TAAGCTTCTGATACCTCTCTTC, 0.34.
Still for that read-out and setting: the result for TAGCTTTCTGCATATTTGCTGG reads -0.898; that for TTTAGTATCCAAGAGTCTGGGG, -0.201; that for TAGAAGTTAAATGACTTCGTTA, -0.166.
With TTCTTCTTCATCTACTTTGCTG, the sensor-assay potency score (higher = more potent) was -0.0536.
On the same count and under the same terms, the result for TTGACATCTGGTGAGGATCTAT reads -0.282; that for TAGGCTGCAAGTCTGGTCCTTC, 0.109.
